Screening results as filed in PubChem BioAssay.
Hits are enriched below; roughly 2.8% of the tested compounds scored in any of these assays.
sPLA2-III inh = Blocks human group III sPLA2 activity. Q9NZ20. QFRET BODIPY PC-A2 liposome hydrolysis, fluorescence. inhibition, % at 12.2 µM. 370,000 tested, 0.56% active. AID 743126;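 active = inhibition above mean plus 3 SD of compounds lying within the high and low control bounds, cut at about 19% in these data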;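 note: 0% = median of test compound wells and 100% = no enzyme DMSO wells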
Target sequence (Q9NZ20 whole entry, looked up): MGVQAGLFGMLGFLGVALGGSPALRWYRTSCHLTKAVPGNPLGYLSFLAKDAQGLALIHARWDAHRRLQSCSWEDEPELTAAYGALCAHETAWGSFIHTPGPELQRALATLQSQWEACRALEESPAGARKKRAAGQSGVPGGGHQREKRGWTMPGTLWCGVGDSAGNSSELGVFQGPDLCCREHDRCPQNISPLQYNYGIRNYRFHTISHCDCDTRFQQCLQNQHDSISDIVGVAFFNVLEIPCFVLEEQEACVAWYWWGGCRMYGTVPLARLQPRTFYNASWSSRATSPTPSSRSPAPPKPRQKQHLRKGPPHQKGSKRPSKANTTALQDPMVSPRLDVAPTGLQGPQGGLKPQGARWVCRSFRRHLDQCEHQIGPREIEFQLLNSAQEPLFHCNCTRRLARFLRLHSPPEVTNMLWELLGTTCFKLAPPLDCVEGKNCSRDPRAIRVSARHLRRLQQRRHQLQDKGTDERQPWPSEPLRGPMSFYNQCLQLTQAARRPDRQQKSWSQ
MsrA act = activates bovine MsrA enzyme; purified bovine MsrA, absorbance read-out; 360,000 tested, 0.3% active; activation, % at 10.6 µM; in the data active = activation above about 7.5%;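 note: 0% = vehicle and 100% = reference activator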
MsrA inhibitor = bovine MsrA inhibition | inhibition, % at 15.5 µM | 360,000 tested, 0.75% active | purified bovine MsrA, absorbance read-out; in the data active = inhibition above about 4.5%;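 note: 0% = vehicle wells with enzyme and 100% = reference inhibitor wells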
rCAG binder = r(CAG) repeat RNA binding | AID 651821 | TO-PRO-1 dye displacement fluorescence | 370,000 tested, 1.3% active | inhibition, % at 3 µM;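 active = inhibition above the plate cutoff, the mean of all test compounds on that plate plus 3 SD, cut at about 35% in these data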;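 note: 0% = DMSO alone and 100% = 100 µM mitoxantrone as full dye displacement; higher means more dye released from RNA so lower well fluorescence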
hGIII sPLA2 conf = human GIII-sPLA2 inhibition, confirmation | 2,000 tested, 34% active | inhibition, % at 12.2 µM | recombinant hGIII-sPLA2, BODIPY PC-A2 QFRET fluorescence | shares compounds with sPLA2-III inh;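 active = mean inhibition across triplicates above the hit cutoff set in the earlier primary screen, cut at about 19% in these data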;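 note: 0% = enzyme with DMSO and 100% = DMSO wells lacking enzyme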
535nm interf = optically interferes with 535nm fluorescence in sPLA2 counter-screen; shares compounds with sPLA2-III inh; BODIPY FL product fluorescence interference, QFRET; inhibition, % at 12.2 µM; 2,000 tested, 8.5% active;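 active = average inhibition above the solvent-only control mean plus 3 SD, cut at about 6% in these data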;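 note: 0% = DMSO with substrate plus product and 100% = DMSO with substrate alone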
535nm interf DR = counter-screen for HGIII-sPLA2 inhibitors: 535nm fluorescence interference, dose response. BODIPY FL product fluorescence interference, cell-free. shares compounds with sPLA2-III inh. IC50, µM. AID 743455. 240 tested, under 10 active;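 active = IC50 at or below 10 µM; inactive = IC50 above 10 µM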
* hit, by the source's call; x = not tested or not shown.

SMILES | sPLA2-III inh | MsrA act | MsrA inhibitor | rCAG binder | hGIII sPLA2 conf | 535nm interf | others
S=c1[nH]c2ccccc2n2c(=S)[nH]nc12 | 21* | 6 | 4 | 6 | 26* | -5
Cc1cccc(C(=O)NC(=S)N2CCN(C(=S)NC(=O)c3cccc(C)c3)CC2)c1 | 29* | 0 | 0 | -1 | 19 | -5
Cc1cc(C)c2nc(SCC(=O)NCCC3=CCCCC3)cc(C)c2c1 | 21* | -4 | 1 | -1 | -4 | -7
CCN(CC)C(=O)C12C(=O)Oc3ccccc3C1C2(C)C(=O)c1ccc(F)cc1 (stereo not drawn) | 20* | -1 | -1 | -5 | -2 | -8
O=C(c1ccc(-c2cc(O)c3ncccc3c2)cc1)N1CCNCC1 | 23* | -2 | 0 | 2 | -11 | -22
CCC(C)NC(=O)CN(C1CCCCC1)S(=O)(=O)c1ccc(F)cc1 (stereo not drawn) | 4 | -5 | 0 | -9 | x | x
Cc1cc(C)cc(NS(=O)(=O)c2ccc(NC(=S)NC(=O)c3ccc(Br)o3)cc2)c1 | -44 | -11 | 2 | 24 | x | x
CC(C)Oc1ccc(CC2CCC(=O)N(C)C2=O)cc1 (stereo not drawn) | 21* | 0 | 0 | -6 | 4 | -7
O=C(NCCC(F)(F)F)C1Cc2c(-c3cccc(F)c3)ccnc2O1 (stereo not drawn) | 1 | 5 | -1 | 2 | x | x
CCCCC(=O)Nc1c2c(nn1-c1cccc(C)c1C)CS(=O)(=O)C2 | 20* | -1 | 0 | 1 | 1 | 1
O=C(CCc1ccccc1)NNC(=S)NCc1ccc(Cl)cc1 | 6 | -3 | 1 | 3 | x | x
COc1ccc(NC(=O)C(=O)N/N=C/c2cccnc2)c(OC)c1 | 20* | -4 | 2 | -4 | 4 | -7
CCOC(=O)C1CCCN(C(=O)c2cc3ncc(Br)cn3n2)C1 (stereo not drawn) | 21* | -5 | 0 | 0 | 0 | -9
NC(=O)c1sc2nc3c(c(-c4ccco4)c2c1N)CCCC3 | 20* | -2 | 1 | 6 | -1 | -11
Cn1c(C(=O)NCCCN2CCN(c3ccc(F)cc3)CC2)cc2c(=O)n(C)c3ccccc3c21 | 0 | -5 | 1 | 3 | x | x
O=C(O)c1cccc(S(=O)(=O)N(Cc2ccccc2)c2ccccc2)c1 | -8 | 0 | 0 | 12 | x | x
CN(C)c1ccc(N=Nc2ccccc2C(=O)OCC(=O)NC2CCCC2)cc1 | 20* | -2 | 0 | -4 | 24* | -11
Clc1cccc(Cl)c1CSc1nnc2ccccn12 | 19* | -2 | 0 | -4 | 1 | -1
Fc1ccc(-n2c(-c3cc(C4CC4)[nH]n3)n[nH]c2=S)cc1Cl | 28* | -5 | 1 | 3 | 23* | 1
Cc1ccn2c(Nc3ccccc3)c(-c3ccccn3)nc2c1 | 20* | -6 | 1 | 0 | 18 | -28
Cc1cccc(NC(=O)NNC(=O)c2nn(C)cc2Br)c1 | -1 | -9 | 1 | -3 | x | x
CCc1cc(CNC(=O)c2ccc(OC)c(OC3CCN(C(C)C)CC3)c2)on1 | -3 | -1 | -1 | -2 | x | x
O=C(CC(=O)N/N=C/c1ccccc1O)NCc1cccnc1 | 19* | -6 | 0 | -2 | -4 | -4
CN1c2ccccc2Sc2cc(N)ccc21 | 21* | -8 | 1 | 5 | 36* | 11*
O=C(O)Cc1ccc(-c2ccccc2-c2ccccc2)cc1 | -3 | -8 | -1 | 14 | x | x
SMILES | sPLA2-III inh | MsrA act | MsrA inhibitor | rCAG binder | hGIII sPLA2 conf | 535nm interf | others
Cc1ccc(NS(=O)(=O)c2ccc(NC(=O)c3ccccc3C(=O)O)cc2)c(C)c1 | -3 | -4 | -1 | 1 | x | x
CCN1C(=O)/C(=C2/C=Cc3ccccc3N2CC)SC1=S | 21* | -2 | 0 | 2 | 43* | 5 | 535nm interf DR=>122
COc1cc(OC)cc(-c2c(-c3cccs3)c3cc(-c4cccc5[nH]ccc45)ccc3n2C)c1 | 29* | -5 | 1 | 18 | 16 | 9.8*
Fc1ccc2nncc(SCc3ccccc3Cl)c2c1 | 0 | -2 | 0 | 0 | x | x
CCC(C)NC(=O)COC(=O)c1csc2c1CCCC2 (stereo not drawn) | 0 | -10 | -1 | -6 | x | x
CC(C)CNC(=O)CN(C)S(=O)(=O)c1ccc(F)cc1 | 22* | -7 | 0 | -5 | 0 | -11
COc1ccc2c(-c3cccnc3)cc(=O)[nH]c2c1 | 9 | -2 | 2 | 6 | x | x
O=C(Nc1nc(-c2ccccn2)cs1)c1ncc(Cl)c(Cl)c1Cl | 27* | -1 | 0 | 9 | 21* | 1
C=CCNc1cc(=O)n(Cc2ccccc2)c(=O)[nH]1 | 19* | -6 | 0 | -1 | -2 | -3
COc1ccc(-c2cc(C(F)(F)F)nc(SCC(=O)NCc3cnn(C)c3C)n2)cc1OC | 24* | -5 | 2 | -5 | 0 | -14
Cc1ccc(NC2=NCC(=O)N2c2ccc3c(c2)OCCO3)c(C)c1 | -4 | -2 | 3 | -4 | x | x
O=C(O)c1cc(O)ccc1N=Nc1ccccc1 | 20* | -2 | 4.6* | 3 | -2 | -4
NCCNc1ccc(C(=O)N2c3ccccc3Sc3ccccc32)cc1[N+](=O)[O-] | 20* | -5 | 0 | 30 | 24* | -27
CCOc1ccc2nc(NC(=O)CSc3nnnn3C3CCCCC3)sc2c1 | -25 | -1 | 2 | 7 | x | x
Cc1cc(C(=O)N/N=C/c2cc([N+](=O)[O-])ccc2O)c2ccccc2n1 | 4 | -1 | 2 | 6 | x | x
NS(=O)(=O)c1ccc(CCNC(=O)/C=C/c2ccc([N+](=O)[O-])cc2)cc1 | -12 | -11 | 2 | 9 | x | x
O=C(Nc1ccc(F)c(F)c1)c1ccco1 | 3 | 0 | -1 | -1 | x | x
Cn1c(=O)n(Cc2ccccc2)c(=O)c2c1nc1n2CCCN1Cc1ccccc1 | 7 | -6 | -1 | -5 | x | x
COc1cccc(C(=O)Nc2c[nH]c(=O)[nH]c2=O)c1 | 21* | -2 | 0 | 2 | 3 | -5
CCOC(=O)/C(C#N)=C/Nc1ccccc1NS(=O)(=O)c1ccc(C)c(C)c1 | -5 | -3 | 0 | 9 | x | x
CC(CCc1ccccc1)NCC(O)COc1ccccc1 (stereo not drawn) | -4 | -1 | 0 | 1 | x | x
CN(C)c1ccc(NC(=O)Cn2cc3c(n2)CCCC3)cc1 | 21* | 0 | 0 | 8 | 17 | -3
CS(=O)(=O)c1ccc2nc(NC(=O)c3ccc(Cl)cc3)sc2c1 | 0 | -4 | 0 | 3 | x | x
